Source: PubChem BioAssay
Rows were chosen to be rich in hits. Some 1% of all compounds tested hit in one or more screens of this group.
ugtP null kill = growth inhibition of S. aureus ugtP deletion strain; S. aureus RN4220 ugtP deletion, OD600 growth, 16 h; growth inhibition, % (no concentration beside the values); 330,000 compounds, 0.54% hits; in the data active means growth inhibition above about 68%;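 further: plate controls were untreated wells for no effect and antibiotic for full effect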
Sa RN4220 lethal = kills Staphylococcus aureus RN4220 | S. aureus RN4220 growth, OD600, 16 h | inhibition, % (no concentration beside the values) | 330,000 compounds, 0.33% hits; in the data active means inhibition above about 85%;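 further: plate controls were untreated cells for no effect and reference antibiotic for full effect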
PriA SSB inh = inhibitors of Klebsiella pneumoniae PriA binding to SSB C-terminal tail | AlphaScreen SSBct-PriA binding, biotinylated peptide | inhibition, % at 33 µM | 430,000 compounds, 0.6% hits; in the data active means inhibition mostly above about 37%, no sharp cut-off; inactive means mostly below about 20%;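 further: plate controls were negative control peptide for no effect and reference peptide for full effect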
* marks the source's active call; other numbers are inactive results; i = inactive; · = no result given; + = active, no number.

SMILES | ugtP null kill | Sa RN4220 lethal | PriA SSB inh
CSc1ccccc1C(=O)NCC(O)(c1ccco1)C1CC1 (stereo not drawn) | · | · | 11
COC1(C)CC2C(CC1OC(=O)c1cc([N+](=O)[O-])cc([N+](=O)[O-])c1)C2(C)C (stereo not drawn) | -22 | -2 | 74*
CCCCCc1cc(=O)oc2c(C(CCN3CCCC(C)C3)c3ccc(N(C)C)cc3)c(OC)cc(OC)c12 (stereo not drawn) | -2 | 4 | 90*
O=C(NCc1ccccn1)Nc1cc(Cl)ccc1Cl | -1 | 4 | 1
Brc1ccc2c(c1)C(c1ccc(N3CCOCC3)cc1)=NNC(c1cccs1)=N2 | -16 | 1 | 13
CCC(C(=O)Nc1nc(-c2ccccn2)cs1)c1ccccc1 (stereo not drawn) | · | · | 100*
CCOc1ccc(Cc2c(Cl)nc(SC)nc2N(C)C)cc1 | 93* | -7 | -22
CCN1CCN(c2nc(-c3ccccn3)nc3ccccc23)CC1 | -5 | 1 | -8
Cc1cc(N)nc(Nc2ccc(Nc3ccccc3)cc2)n1 | · | · | 41*
CC(C)S(=O)(=O)c1cccc(-c2nnc(NC(=O)C(C)(C)Oc3ccc(Cl)cc3)o2)c1 | · | · | -7
CCOC(=O)c1c(-c2ccc(C)o2)csc1NC(=O)C(OC(C)=O)c1ccccc1 (stereo not drawn) | · | · | -6
CCN(CC)C(=O)Oc1ccc2c(-c3cc4ccccc4oc3=O)cc(=O)oc2c1 | · | · | 0
O=C(c1ccc(-n2cccc2)cc1)N1CCN(Cc2csc(-c3ccccc3)n2)CC1 | · | · | 29*
CC(C)CCOC(=O)C[N+](C)(C)CCOC1CC2CCC1(C)C2(C)C (stereo not drawn) | 101* | 45 | -24
O=C(O)CCSc1ccc([N+](=O)[O-])cc1[N+](=O)[O-] | · | · | -8
c1ccc(-c2ccnc(-c3ccccn3)n2)nc1 | · | · | 146*
COc1ccc(C)cc1S(=O)(=O)Nc1ccc2c(c1)N(C(=O)c1cccs1)CCC2 | · | · | -2
O=C(CCCc1ccccc1)N(Cc1ccsc1)CC(F)(F)F | · | · | -82
COC1(OC)C(/C=C\c2ccc(Cl)cc2)C(C#N)(C#N)C1(OC)OC (stereo not drawn) | · | · | 5
Cc1cc(Cl)c2ccc3ccccc3c2n1 | -3 | 3 | -3
O=C(Nc1cccc(Cl)c1)c1ccc(Br)cc1 | · | · | 2
C(=NNc1ccccn1)c1c[nH]c2ccccc12 | · | · | 15
COc1cc(Br)c(/C=C/c2ccc3cccc(O)c3n2)cc1OC | 4 | 0 | -16
COc1ccccc1OCCNC(=O)c1[nH]c2ccccc2c1NC(=O)c1ccc(Cl)cc1 | · | · | 15
Oc1c(CN2CCCCC2)ccc2cccnc12 | 3 | 2 | -7
SMILES | ugtP null kill | Sa RN4220 lethal | PriA SSB inh
Cn1nc(CNC(=O)Nc2cccs2)c2c1CCCC2 | · | · | -20
Cc1cc(C)c(C)c(N=Nc2nc3ccccc3n2C)c1C | 8 | 2 | 68*
O=C(c1ccc(-n2cccc2)cc1)N1CCN(Cc2ccccc2)CC1 | 8 | 0 | 5
CCOC(=O)c1c(-c2ccncc2)csc1N | -2 | -1 | -2
CCc1nnc(NC(=O)c2ccccc2Cl)s1 | · | · | -4
O=C(Nc1nc(-c2ccccn2)cs1)c1ccc(Cl)cc1 | · | · | 73*
CS(=O)(=O)NCC(Cc1cccc(F)c1)N1CCCC1=O (stereo not drawn) | · | · | -3
CCn1ccc(C(=O)N=c2sc3c(OC)ccc(OC)c3n2CC(=O)OC)n1 | · | · | -16
Cc1ccc(NC(=O)CC2CCCCN2S(=O)(=O)c2ccc(F)cc2)cc1Cl (stereo not drawn) | · | · | 7
Cc1cccc(CC(=O)NCC(O)c2ccsc2)c1 (stereo not drawn) | · | · | 5
O=C(NCCCn1ccnc1)C(=O)Nc1ccc(Cl)cc1 | · | · | -9
NC(N)=NC(=O)c1nc(Cl)c(N2CCCCCC2)nc1N | · | · | 5
CCCOc1ccc(-c2nc(C#N)c(N3CCN(C(=O)c4ccc(F)cc4)CC3)o2)cc1 | · | · | -6
CCCN1CCCc2cc(CCNC(=O)c3ccccc3C)ccc21 | · | · | 59*
Oc1cc(Cl)cc2cccnc12 | · | · | 84*
Cn1nc(-c2cccs2)cc1C(=O)N1CCC(n2c(=O)[nH]c3ccccc3c2=O)CC1 | · | · | -12
CNC(=O)c1ccc(S(=O)(=O)NCc2cccnc2)o1 | · | · | -11
COc1ccc(-c2cnc(SCC(=O)Nc3nc(C(C)(C)C)cs3)n2Cc2ccco2)cc1 | -6 | 1 | 25
CS(=O)(=O)N1CCCc2ccc(NC(=O)COc3ccccc3F)cc21 | · | · | 5
CCOc1ncccc1C(=O)Nc1ccccc1Cc1nc(-c2cccs2)no1 | · | · | -18
Cc1n[nH]c(C)c1CCC(=O)N1CCSC(c2ccccc2Cl)CC1 (stereo not drawn) | · | · | 0
Cc1ccccc1-c1nc(C#N)c(N2CCN(C)CC2)o1 | · | · | 27
CCOc1ccc(NN=C(C(=O)OC)C(=O)OC)c([N+](=O)[O-])c1 | 10 | 4 | -2
FC(F)Sc1ccc(NC(=S)NCC2CCCCC2)cc1 | 100* | 99* | -34
COc1ccc(CC(=O)Nc2nnc(-c3cc(C)nn3C)o2)cc1 | · | · | 5
SMILES | ugtP null kill | Sa RN4220 lethal | PriA SSB inh
COc1cccc(C(=O)Nc2cc(C)nn2-c2nc3c(cnn3-c3cccc(C)c3C)c(=O)[nH]2)c1OC | · | · | 94*
Cc1ccc(NC(=O)CSc2nc3ccccc3c(=O)n2Cc2cccs2)cc1 | -1 | 1 | -1
CCN(CC)c1ccc2nc3ccccc3[n+](CC)c2c1 | · | · | 42*
Cc1nc(-c2cccc(NS(=O)(=O)c3ccc4ccccc4c3)c2)cs1 | 91* | 18 | -16
COc1ccc(Nc2c([N+](=O)[O-])ccc3c2=NC2(CCCCC2)N=3)cc1 | 7 | 1 | 76*
O=[N+]([O-])c1cc(C=NO)ccc1N1CCCC1 | 11 | 4 | 14
COc1ccc(O)c(C=NNC(=S)Nc2cccc(S(=O)(=O)N(C)C)c2)c1 | -17 | 8 | 99
S=c1[nH]nc(-c2ccccn2)n1N=Cc1ccccc1 | 13 | 7 | 74*
Cc1noc(C2(NC(=O)c3ccccc3C)CCCCC2)n1 | · | · | -4
O=c1[nH]c2ccc(NCc3ccccc3OCc3ccc(Cl)cc3)cc2[nH]1 | -12 | 4 | 92*
COc1ccccc1N1CCN(C(=O)CC2CSc3ncc(C)c(=O)n32)CC1 (stereo not drawn) | · | · | -6
CCOC(=O)N1CCN(c2cc(=O)n(-c3ccccc3Cl)c(=O)[nH]2)CC1 | 1 | 2 | 104*
Nc1nc(C2CC(=O)OC23CCCCC3)cs1 (stereo not drawn) | 3 | 2 | -14
Cc1cccc(C(=O)OCCN2C(=O)c3cccc4c(N5CCCCC5)ccc(c34)C2=O)c1 | · | · | -5
CCCN1CCCc2cc(CCNC(=O)OC)ccc21 | · | · | 64*
COc1ccc(CCNc2c3ccccc3nc3ccccc23)cc1OC | 93* | -3 | 2
O=C(NCCC(c1ccccc1)c1ccccc1)C(=O)Nc1ccncc1 | · | · | 47*
Cc1cc(C)c(C(=O)CSc2nc3ccccc3[nH]2)c(C)c1 | · | · | -5
N#Cc1nc(COc2ccccc2)oc1N1CCN(Cc2ccccc2)CC1 | 7 | 2 | -25
